# Laboratory results: PubChem BioAssay AID624487 (NMMLSC, 2012)
# Measured potencies and affinities stand elsewhere. Calls of active or inactive are those of the source.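 The calls were made as follows: active = fitted EC50, the dose giving half the maximal drop in porphyrin signal, under 100 µM; inactive = the rest.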
# Target: ATP-binding cassette sub-family B member 6 (Homo sapiens) (UniProt Q9NP58)
# Experiment: ABCB6 transporter inhibitors, porphyrin accumulation, dose response, flow cytometry, K562-ABCB6 cells, cherry pick 02 (AID 624487)
# Sequence of ATP-binding cassette sub-family B member 6 (Homo sapiens) (Q9NP58 whole entry, looked up): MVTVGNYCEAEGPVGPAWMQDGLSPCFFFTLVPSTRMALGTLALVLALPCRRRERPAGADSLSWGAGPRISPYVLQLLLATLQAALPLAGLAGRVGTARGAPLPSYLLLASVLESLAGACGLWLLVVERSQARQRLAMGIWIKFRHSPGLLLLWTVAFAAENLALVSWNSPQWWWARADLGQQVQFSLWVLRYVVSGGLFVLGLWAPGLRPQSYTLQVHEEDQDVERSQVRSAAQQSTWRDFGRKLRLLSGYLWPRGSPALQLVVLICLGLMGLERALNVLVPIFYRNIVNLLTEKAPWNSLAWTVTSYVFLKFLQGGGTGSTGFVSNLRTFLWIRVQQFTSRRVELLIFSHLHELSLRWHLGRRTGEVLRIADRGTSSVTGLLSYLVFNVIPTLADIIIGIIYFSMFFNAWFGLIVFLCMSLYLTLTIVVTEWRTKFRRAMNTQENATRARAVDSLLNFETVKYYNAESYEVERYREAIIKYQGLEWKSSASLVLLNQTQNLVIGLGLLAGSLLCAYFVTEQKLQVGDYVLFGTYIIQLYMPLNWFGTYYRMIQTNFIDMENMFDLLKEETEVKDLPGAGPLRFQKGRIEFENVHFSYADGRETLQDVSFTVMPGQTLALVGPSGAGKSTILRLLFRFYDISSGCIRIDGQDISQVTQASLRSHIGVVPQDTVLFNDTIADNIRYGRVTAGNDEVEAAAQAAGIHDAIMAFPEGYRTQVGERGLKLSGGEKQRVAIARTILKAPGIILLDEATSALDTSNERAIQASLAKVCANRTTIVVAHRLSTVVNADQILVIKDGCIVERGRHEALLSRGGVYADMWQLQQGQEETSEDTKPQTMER
row,SMILES,outcome
1,CCOc1ccccc1NC(=O)c1nc(S(=O)(=O)Cc2ccccc2)ncc1Cl,inactive
2,CCc1nnc(NC(=O)c2nc(S(=O)(=O)Cc3ccccc3)ncc2Cl)s1,inactive
3,Cc1ccc(CS(=O)(=O)c2ncc(Cl)c(C(=O)Nc3ccc(OC(F)F)cc3)n2)cc1,inactive
4,Cc1cccc(CS(=O)(=O)c2ncc(Cl)c(C(=O)Nc3nnc(C(C)C)s3)n2)c1,inactive
5,COc1ccc(OC)c(NC(=O)c2nc(S(=O)(=O)Cc3ccccc3)ncc2Cl)c1,inactive
6,Cc1ccc(CS(=O)(=O)c2ncc(Cl)c(C(=O)Nc3nnc(C)s3)n2)cc1,inactive
7,CCc1nnc(NC(=O)c2nc(S(=O)(=O)Cc3cccc(C)c3)ncc2Cl)s1,inactive
8,CC(C)c1nnc(NC(=O)c2nc(S(=O)(=O)Cc3ccc(F)cc3)ncc2Cl)s1,inactive
9,CCOC(=O)c1ccc(NC(=O)c2nc(S(=O)(=O)Cc3ccccc3)ncc2Cl)cc1,inactive
10,CCCc1nnc(NC(=O)c2nc(S(=O)(=O)Cc3ccc(C)cc3)ncc2Cl)s1,inactive
11,Cc1nnc(NC(=O)c2nc(S(=O)(=O)Cc3ccccc3)ncc2Cl)s1,inactive
12,Cc1nnc(NC(=O)c2nc(S(=O)(=O)Cc3ccccc3C)ncc2Cl)s1,inactive
13,COc1ccc(NC(=O)c2nc(S(=O)(=O)Cc3cccc(C)c3)ncc2Cl)c(OC)c1,inactive
